PubChem BioAssay AID588511 (Johns Hopkins Ion Channel Center, 2011)
The campaign covered roughly 310,000 compounds. About 3,600 (1.2%) were called active.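 Rule for the calls: active = ratio plate-corrected score three or more library SD toward inhibition, starting fluorescence score within five deviations; inactive = the rest.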 Many of the other results were omitted from the sample, so actives are more common in it than they were.

molecular target: Anoctamin-1 (Mus musculus) (UniProt Q8BHY3); assay: TMEM16A chloride channel inhibitors, primary screen, cell-based, HTS (AID 588511); conditions: HEK293 TMEM16A/YFP iodide influx fluorescence, ionomycin; at 10 µM;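 for normalized B-score (activity score, 25-100; higher = stronger inhibition): score derived from kinetic fluorescence span divided by baseline fluorescence per well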
Sequence (Q8BHY3 whole entry, looked up): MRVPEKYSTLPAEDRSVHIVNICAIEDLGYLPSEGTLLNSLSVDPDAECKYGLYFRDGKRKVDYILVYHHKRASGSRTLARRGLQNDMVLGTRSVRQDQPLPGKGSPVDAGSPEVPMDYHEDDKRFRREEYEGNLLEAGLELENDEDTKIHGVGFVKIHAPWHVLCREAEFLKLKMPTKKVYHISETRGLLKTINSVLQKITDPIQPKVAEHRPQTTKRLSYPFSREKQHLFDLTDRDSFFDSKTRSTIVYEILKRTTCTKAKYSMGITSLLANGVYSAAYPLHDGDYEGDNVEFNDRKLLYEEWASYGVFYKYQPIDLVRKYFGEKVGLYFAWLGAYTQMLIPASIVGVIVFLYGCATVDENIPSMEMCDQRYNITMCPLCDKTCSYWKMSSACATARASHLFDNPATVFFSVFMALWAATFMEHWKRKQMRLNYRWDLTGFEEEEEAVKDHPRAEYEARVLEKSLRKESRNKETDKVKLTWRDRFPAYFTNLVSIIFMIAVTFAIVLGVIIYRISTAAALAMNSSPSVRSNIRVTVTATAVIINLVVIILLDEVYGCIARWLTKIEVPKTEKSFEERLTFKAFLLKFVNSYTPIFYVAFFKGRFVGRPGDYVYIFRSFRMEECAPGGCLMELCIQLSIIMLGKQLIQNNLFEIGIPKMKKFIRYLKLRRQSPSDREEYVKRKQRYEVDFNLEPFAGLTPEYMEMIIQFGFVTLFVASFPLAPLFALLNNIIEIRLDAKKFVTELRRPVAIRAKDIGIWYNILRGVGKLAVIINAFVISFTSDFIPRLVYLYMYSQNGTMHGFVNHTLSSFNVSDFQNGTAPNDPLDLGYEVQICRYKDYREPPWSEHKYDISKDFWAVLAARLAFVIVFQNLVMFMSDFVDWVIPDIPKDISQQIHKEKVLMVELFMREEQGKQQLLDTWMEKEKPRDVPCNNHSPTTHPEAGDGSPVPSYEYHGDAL

| SMILES | normalized B-score (activity score, 25-100; higher = stronger inhibition) |
| --- | --- |
| CCOc1ccc(S(=O)(=O)N2CCN(C(=S)NCC3CCCO3)CC2)cc1 (stereo not drawn) | inactive |
| CC(=O)N1CCCc2cc(S(=O)(=O)N3CCCC(C(=O)NCc4ccc(Cl)cc4)C3)ccc21 (stereo not drawn) | inactive |
| O=C(Nc1ccccc1C(=O)NCC1CCCO1)c1ccccc1F (stereo not drawn) | inactive |
| COC(C[C@@H](O)C[C@@H](O)[C@H](C)OCc1ccccc1)OC | inactive |
| CCC(=O)N1CCCc2ccccc21 | inactive |
| CCOC(=O)C1CCN(c2ncnc3c2c(-c2ccccc2)cn3-c2ccc(C)cc2)CC1 | inactive |
| O=C1CC(C(F)(F)C(F)(F)C(F)(F)C(F)(F)F)=Nc2ccccc2N1 | inactive |
| COc1ccnc(Oc2ccccc2)c1-c1ncn[nH]1 | inactive |
| O=C(CN1C(=O)S/C(=C\c2ccccc2F)C1=O)NCCCn1ccnc1 | inactive |
| C=CCn1c(CNS(=O)(=O)c2ccc(Br)cc2)nnc1SC | inactive |
| O=C(CN1C(=O)C2C3C=CC(C3)C2C1=O)Nc1nc(-c2ccccn2)cs1 (stereo not drawn) | inactive |
| O=C(N/N=C/c1cc(Br)c(O)c([N+](=O)[O-])c1)C(O)(c1ccccc1)c1ccccc1 | inactive |
| CCCN1CC=C2C(C#N)=C(N)C(C#N)(C#N)C(c3cc(OC)ccc3OC)C2C1 (stereo not drawn) | inactive |
| CN(CC(=O)Nc1cccc(F)c1)CC(=O)Nc1cccc([N+](=O)[O-])c1 | inactive |
| Cc1cccc(-n2c(SCC(N)=O)nc3c(c2=O)C2(CCCCC2)Cc2ccccc2-3)c1 | 100 (active) |
| Cc1ccc(C)n1-c1ccncc1 | inactive |
| Cc1ccc(NC(=O)c2nc[nH]c2C(=O)N[C@@H](CCCCNC(=O)OC(C)(C)C)C(=O)OC(C)(C)C)cc1 | inactive |
| O=C(Nc1nc(-c2ccc3c(c2)OCO3)cs1)c1ccncc1 | 100 (active) |
| Cc1ccc(S(=O)(=O)NCc2csc(C)n2)c(C)c1 | inactive |
| Cc1[nH]n(-c2ccccc2)c(=O)c1/C=N/NC(=O)c1ccoc1C | inactive |
| Cc1nc(CNS(=O)(=O)c2ccc(Oc3ccccc3)cc2)cs1 | 100 (active) |
| O=S(=O)(NC1CC2CCC1C2)c1ccc(Cl)cc1 (stereo not drawn) | inactive |

| SMILES | normalized B-score (activity score, 25-100; higher = stronger inhibition) |
| --- | --- |
| CCC(C)(C)c1ccc(OCC(=O)N(C)C)c(C(C)(C)CC)c1 | 100 (active) |
| O=C(O)c1ccc(Cn2c(=S)[nH]c3cc(Cl)ccc3c2=O)cc1 | inactive |
| CCCNC(=O)c1onc(CSc2ccc(F)cc2)c1C(=O)NC(C)C | inactive |
| CC1CCN(S(=O)(=O)c2ccc3ncn(CC(=O)N(C)C4CCCCC4)c(=O)c3c2)CC1 | inactive |
| COc1cccc(C(O)c2nc3ccccc3n2C)c1 (stereo not drawn) | inactive |
| CCN1CCN(c2cc3nc(C)n(Cc4ccccc4)c(=O)c3cc2NC(=O)c2ccccc2F)CC1 | inactive |
| Cc1cccc(-n2c(=O)c3c(C)c(C)sc3n(CC(N)=O)c2=O)c1 | inactive |
| CCOC(=O)CSc1nccc(N(C)C)c1C#N | inactive |
| COc1ccc(-c2nn(C)c(=O)c3ccccc23)cc1NC(=O)COc1ccccc1 | inactive |
| O=C(/C=C/c1ccco1)NC(=S)N1CCCCC1 | inactive |
| C=C(C)C(=O)Nc1cccc(C(C)=O)c1 | inactive |
| Cc1ccc(CN(C)CC(=O)Nc2cccc([N+](=O)[O-])c2)o1 | inactive |
| O=C(CN1C(=O)/C(=C\c2ccc(C(F)(F)F)cc2)Sc2ccccc21)NCc1ccco1 | inactive |
| Cc1nc(SCC(=O)N2CC(=O)Nc3ccccc32)c2c(C)c(C)sc2n1 | inactive |
| COc1ccc(C(=O)NNC(=S)NC(=O)c2ccccc2)cc1 | inactive |
| Cc1cc(C)cc(NS(=O)(=O)c2ccc(Oc3ncc(C(F)(F)F)cc3Cl)cc2)c1 | 25 (active) |
| c1ccc(-c2cc3c(NCC4COc5ccccc5O4)ncnc3s2)cc1 (stereo not drawn) | 100 (active) |
| COC(C(=O)Nc1ccc(C(C)=O)cc1)c1ccccc1 (stereo not drawn) | inactive |
| O=C(Nc1cccc(-c2cscn2)c1)C1CCN(Cc2ccsc2)CC1 | inactive |
| O=C(CSc1nc(=O)n2ccccc2n1)Nc1ccc2c(c1)OCCO2 | inactive |
| S=C(Nc1ccc(Br)cc1)NC1CCN(Cc2ccccc2)CC1 | 25 (active) |
| Cc1ccccc1OCC(=O)NNC(=O)c1cc(S(=O)(=O)N(C)C)ccc1N1CCCC1 | inactive |

| SMILES | normalized B-score (activity score, 25-100; higher = stronger inhibition) |
| --- | --- |
| COc1cccc(N(C(=O)c2ccn[nH]2)C2(C(=O)Nc3c(C)cccc3C)CCCCC2)c1 | inactive |
| O=C(Cc1c(F)cccc1Cl)Nc1ccc(-n2cnnn2)cc1 | inactive |
| Cc1c(C)c2c(OCC(=O)NCCCO)cc3c(c2oc1=O)CCC(C)(C)O3 | inactive |
| COC(=O)c1ccc(NC(=O)c2ccccc2NS(=O)(=O)c2ccccc2)cc1 | 100 (active) |
| O=C(Cc1c(F)cccc1Cl)Nc1ncc([N+](=O)[O-])s1 | 100 (active) |
| O=C(CN1C(=O)/C(=C/c2ccccc2F)Sc2ccccc21)NCc1cccnc1 | 100 (active) |
| COc1ccc(C(=O)COC(=O)CNC(=O)c2cccs2)cc1Br | inactive |
| COC(=O)c1ccc(CSc2ccccc2C)o1 | inactive |
| O=c1[nH]c(SCc2ccccc2)nnc1-c1ccccc1 | inactive |
| CSc1ncccc1C(=O)OCc1ccc(Br)cc1 | inactive |
| CCCCC(=O)Nc1ccccc1N1CCN(c2ccc(F)cc2)CC1 | inactive |
| Cc1ccc(N2CC(C(=O)Nc3ccc(S(=O)(=O)N4CCCC4)cc3)CC2=O)cc1C (stereo not drawn) | inactive |
| Cc1ccc(C(=O)CSc2ccccc2C(=O)O)cc1 | inactive |
| CCCCNC(=O)CSc1nc2n[nH]c(C)c2c(=N)n1-c1cccc(Cl)c1C | 25 (active) |
| CC(NC(=O)c1ccco1)C(=O)Nc1nc(-c2ccccn2)cs1 (stereo not drawn) | 100 (active) |
| CCOC(=O)C1CCN(S(=O)(=O)c2c(C)noc2C)CC1 | inactive |
| CC(C)COc1ccc(C(=O)OCC(=O)NCCC2=CCCCC2)cc1 | inactive |
| COc1ccccc1C1C2=C(COC2=O)Nc2cc3c(cc21)OCO3 (stereo not drawn) | inactive |
| CSc1ccccc1OCc1cc(C(=O)N2C[C@H]3CC[C@H]2C3)no1 | inactive |
| CCn1c(SCc2cccc(C(=O)O)c2)nnc1-c1ccc(Cl)cc1 | inactive |
| Cc1cc(C)cc(NC(=O)Cn2cnc3c(nnn3Cc3ccc(F)cc3)c2=O)c1 | inactive |
| CCCC(C)n1[nH]c(=O)c2c(C)cc(C)nc21 (stereo not drawn) | inactive |

| SMILES | normalized B-score (activity score, 25-100; higher = stronger inhibition) |
| --- | --- |
| COC(=O)C1=C(C)NC2=C(C(=O)c3ccccc32)C1c1ccc(-c2ccc(C(=O)O)cc2)o1 (stereo not drawn) | 25 (active) |
| Cc1ccc(-c2c[n+](=O)c3c(n2[O-])CCC3)cc1 | inactive |
| COc1ccc(CNc2nnnn2C)cc1 | 25 (active) |
| CC(C)NC(=O)/C(C#N)=C\c1ccc(N(C)C)c(Br)c1 | inactive |
| COc1ccccc1CNC(=O)Cn1c(=O)oc2cc(Cl)ccc21 | inactive |
| Cc1ccc(C(=O)N/C(=C\c2cn(C)c3ccccc23)C(=O)N2CCN(C)CC2)cc1 | inactive |
| O=C(CSc1nc(-c2ccccc2)cs1)Nc1cccc([N+](=O)[O-])c1 | 100 (active) |
| COc1cc(OC)c(S(=O)(=O)Nc2ccccc2C(=O)O)cc1S(=O)(=O)Nc1ccccc1C(=O)O | inactive |
| NC(=O)c1ccc(Nc2ccc3c(c2)CCC3)c([N+](=O)[O-])c1 | inactive |
| CCC(C)c1ccccc1NC(=O)CN(C)CC(=O)Nc1ccccc1SC (stereo not drawn) | inactive |
| CC1CCN(C(=O)CN(c2ccc(Oc3ccccc3)cc2)S(C)(=O)=O)CC1 | inactive |
| Cc1ccc(CNC(=O)C2CCCN2S(=O)(=O)c2ccc3c(c2)C(C)(C)C(=O)N3C)cc1 (stereo not drawn) | inactive |
| O=C(Nc1ccccc1)Nc1nnc(COc2ccccc2F)s1 | inactive |
| CCC(C)(C(=O)Nc1ccccc1C)N(C(=O)CNC(C)=O)c1ccc(C)cc1 (stereo not drawn) | inactive |
| O=C(Nc1ccccc1N1CCN(C(=O)c2ccccc2)CC1)c1ccco1 | inactive |
| Cc1ccc(NC(=O)C2CC2c2ccccc2)cc1 (stereo not drawn) | inactive |
| Cn1c(SCC(=O)N2CCCCC2)nc2c(c1=O)SCC2 | inactive |
| Cc1noc(C)c1CSc1nc2cc(S(=O)(=O)N3CCOCC3)ccc2o1 | inactive |
| COc1ccc(S(=O)(=O)N(CCCN2CCCC2=O)Cc2cc3c(C)ccc(C)c3[nH]c2=O)cc1 | inactive |
| CCN(CC)S(=O)(=O)c1ccc(N(C)CCc2ccc(OC)c(OC)c2)nc1 | inactive |
| CSCCC(C(=O)NC1=NCCS1)N1C(=O)c2ccccc2C1=O (stereo not drawn) | inactive |
| CCCCCCOc1ccc(OC(=O)c2cccnc2)cc1 | inactive |

| SMILES | normalized B-score (activity score, 25-100; higher = stronger inhibition) |
| --- | --- |
| COCc1c(C(=O)N/N=C(\C)c2ccncc2)nnn1-c1nonc1N | inactive |
| CCc1nc(C)ccc1OCC(=O)N(CC)CC | inactive |
| O=C(CC1SCCNC1=O)Nc1ccc(Cl)c(Cl)c1 (stereo not drawn) | inactive |
| Cc1ccc(-c2noc(CSc3nnc(-c4ccccc4)n3C)n2)cc1 | inactive |
| CC(C)CC(CCc1ccccc1)OS(N)(=O)=O (stereo not drawn) | inactive |
| O=C(NC(Nc1nc2ccc([N+](=O)[O-])cc2s1)(C(F)(F)F)C(F)(F)F)c1ccccc1 | 100 (active) |
| COc1ccc(/C(C)=N\NC(=O)c2ccc(-c3ccccc3)cc2)c(F)c1 | inactive |
| CC1(C)O[C@@H]2CC3C4C[C@H](F)C5=CC(=O)C=CC5(C)C4C(O)CC3(C)[C@]2(C(=O)CO)O1 (stereo partly drawn) | inactive |
| O=C1CC(N2CCN(C(c3ccccc3)c3ccccc3)CC2)C(=O)N1 (stereo not drawn) | inactive |
| Nc1nc(SCC(=O)Nc2cc(C(F)(F)F)ccc2Cl)[nH]c(=O)c1NC(=O)c1ccco1 | inactive |
| COc1ccc(S(=O)(=O)N2CCCCC2)cc1NC(=O)C1CC(=O)N(c2ccc3c(c2)OCCO3)C1 (stereo not drawn) | inactive |
| CCOC(=O)N1CC=C2C(C#N)=C(N)C(C#N)(C#N)[C@H](c3cccs3)[C@H]2C1 | 25 (active) |
| CCOC(=O)C1=C(CN2CCc3ccccc32)NC(=O)NC1c1ccc(Cl)cc1 (stereo not drawn) | inactive |
| CCCOn1c(-n2nc(C)cc2C)nc2ccccc2c1=O | inactive |
| C=CCSc1nsc(NC(=O)Nc2cccc(C(C)=O)c2)n1 | 100 (active) |
| O=C(Nc1ncc([N+](=O)[O-])s1)C1COc2ccccc2O1 (stereo not drawn) | 25 (active) |
| CC1(N2CCOCC2)CC2(O)C(=[N+]1[O-])CCc1nonc12 (stereo not drawn) | inactive |
| COc1ccccc1CNC(=O)CNC(=O)c1cn(-c2ccccc2OC)c(=O)c2ccccc12 | inactive |
| CC(C)c1ccc2c(c1)c(SC(C)(C)C)c(CC(C)(C)C(=O)O)n2Cc1ccc(Cl)cc1 | 100 (active) |
| S=C(NCCCc1ccccc1)Nc1ccc(Br)cc1 | 100 (active) |
